In PubChem BioAssay (Tox21):
Inconclusive results are not listed. Activity calls are given as the source filed them. Unless noted, calls follow the shape of the dose curve; as a rule, active = well fitted curve in the direction sought with a large enough effect in the repeat runs; inconclusive = weak or mixed curves; inactive = no such curve, though single readings can be large; an effect the other way counts as inactive or inconclusive.

Key:
[1] = qHTS assay to identify small molecule antagonists of the estrogen receptor alpha (ER-alpha) signaling pathway using the BG1 cell line in the presence of 0.1 nM 17-beta-estradiol - cell viability counter screen (AID 1259241); also: nearly all actives have a fitted effect of over 40% in size; also: potency is read from the fitted curve at half-maximal effect
Summary of the method: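 Live-cell protease activity (CellTiter-Fluor fluorescence, 30 min) was read in the same wells after VM7Luc4E2 cells had been exposed to compounds with 0.1 nM 17beta-estradiol for 22 hr at 37C.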

[2] = qHTS assay to identify small molecule antagonists of the androgen receptor (AR) signaling pathway using the MDA cell line in the presence of 0.5 nM R1881 - cell viability counter screen (AID 1259242); also: nearly all actives have a fitted effect of over 45% in size; also: potency is read from the fitted curve at half-maximal effect
Summary of the method: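 Viability of MDA-kb2 cells was multiplexed with the luciferase AR readout; after 16 hr with compounds and R1881 at 0.5 nM final, CellTiter-Fluor fluorescence was recorded.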

[3] = molecular target: Estrogen receptor (Homo sapiens) (UniProt P03372); experiment: qHTS assay to identify small molecule antagonists of the estrogen receptor alpha (ER-alpha) signaling pathway using the BG1 cell line in the presence of 0.1 nM 17-beta-estradiol (AID 1259244); also: nearly all actives have a fitted effect of over 50% in size; also: potency is read from the fitted curve at half-maximal effect
Summary of the method: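 Estradiol at 0.1 nM (final) stimulates the endogenous ER-alpha of VM7Luc4E2 cells carrying an ERE-driven luciferase; compounds are co-incubated 22 h at 37C and luciferase output quantified by luminescence.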

[4] = qHTS assay to identify small molecule phospholipidosis (PLD) inducers (AID 1259344; active = well fitted curve in the direction sought with a large enough effect; an effect the other way counts as inactive or inconclusive; also: potency is read from the fitted curve at half-maximal effect)
Summary of the method: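 HepG2 cells grown on collagen I take up LipidTOX Red while exposed to compound for 24 h; after fixation they are imaged at 20x and pit metrics are extracted.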

[5] = qHTS assay to identify small molecule HDAC inhibitors (AID 1259364); also: potency is read from the fitted curve at half-maximal effect;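 also: wild-type HCT-116 cells with endogenous class I/II HDAC activity; nearly all actives have a fitted effect of over 45% in size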; as to activity change, negative = inhibition: top concentration of the series differs between compounds
Summary of the method: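 Read-out: luminescence of HDAC-Glo I/II reagent, 30 min RT, reflecting class I/II deacetylase activity in whole HCT-116 cells pre-exposed 2 h to DMSO-dissolved compounds.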

[6] = qHTS assay to identify small molecule agonists of the sonic hedgehog signaling (Shh) pathway - cell viability counter screen (AID 1259366); also: nearly all actives have a fitted effect of over 50% in size; also: potency is read from the fitted curve at half-maximal effect
Summary of the method: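 CellTiter-Fluor fluorescence read-out, 1 hr at 37C, added after 23hr compound exposure. Cells: 3T3 Gli1-Luc, an NIH/3T3 clone with stably integrated Gli1-Luc reporter, plated 4hr before compound.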

[7] = qHTS assay to identify small molecule antagonists of the sonic hedgehog signaling (Shh) pathway - cell viability counter screen (AID 1259367); also: nearly all actives have a fitted effect of over 55% in size; also: potency is read from the fitted curve at half-maximal effect
Summary of the method: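 After a 4 hr settling period, 3T3 Gli1-Luc cells were treated with DMSO-dissolved chemicals and conditioned medium, kept 24 hr at 37C in 5% CO2, and assayed for viability by CellTiter-Fluor fluorescence following 1 hr reagent incubation.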

[8] = qHTS assay to identify small molecule agonists of the sonic hedgehog signaling (Shh) pathway (AID 1259368; calls by dose curve;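 also: NIH/3T3-derived 3T3Gli1-Luc cells carrying a stable Gli1-driven firefly luciferase reporter; series mostly up to about 92 µM; nearly all actives have a fitted effect of over 15% in size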)
Summary of the method: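 A Gli1 transcriptional response element controlled firefly luciferase in 3T3Gli1-Luc cells. Compounds and a positive control were added 4 hr after plating, and cells were incubated a further 24 hr at 37 C before luminescence detection.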

[9] = qHTS assay to identify small molecule antagonists of the sonic hedgehog signaling (Shh) pathway (AID 1259369; calls by dose curve; also: nearly all actives have a fitted effect of over 45% in size; also: potency is read from the fitted curve at half-maximal effect)
Summary of the method: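 For antagonist detection, the reporter line received test compounds together with conditioned medium, incubated 24hr at 37 C, 5% CO2, then luminescence was recorded following 30min room-temperature luciferase reagent incubation.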

[10] = qHTS assay to identify small molecule agonists of the androgen receptor (AR) signaling pathway in the presence of an antagonist - cell viability counter screen (AID 1259379); also: nearly all actives have a fitted effect of over 25% in size; also: potency is read from the fitted curve at half-maximal effect
Summary of the method: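 Seed MDA-kb2 at 3,000 cells/well; incubate 5 hr, 37C, 0% CO2. Add nilutamide to 3.0uM final, then pin compounds at 15 concentrations. Incubate 16 hr. Add CellTiter-Fluor at 15 hr, read fluorescence after 1 hr.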

[11] = qHTS assay to identify small molecule agonists of the estrogen receptor beta (ER-beta) signaling pathway - cell viability counter screen (AID 1259380); also: nearly all actives have a fitted effect of over 30% in size; also: potency is read from the fitted curve at half-maximal effect
Summary of the method: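 CellTiter-Glo read, 30 min RT, same wells as bla assay; cells ER-beta-UAS-bla HEK293T; 16 hr compound, 37C; medium 2% charcoal-stripped FBS.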

[12] = qHTS assay to identify small molecule antagonists of the estrogen receptor beta (ER-beta) signaling pathway - cell viability counter screen (AID 1259382); also: nearly all actives have a fitted effect of over 55% in size; also: potency is read from the fitted curve at half-maximal effect
Summary of the method: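 In this multiplexed counter screen, cells were seeded at 2,000 per well in medium with 2% charcoal-stripped FBS and incubated 6 hr before compound and 1nM final E2 were added. Sixteen hours later, ATP-based luminescence reported viability.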

[13] = molecular target: Estrogen receptor (Homo sapiens) (UniProt P03372); experiment: qHTS assay to identify small molecule agonists of the estrogen receptor alpha (ER-alpha) signaling pathway in the presence of an antagonist (AID 1259383; calls by dose curve; also: top concentration of the series differs between compounds; nearly all actives have a fitted effect of over 15% in size)
Summary of the method: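 Stably transfected VM7Luc4E2 reporter cells, kept 5 days in charcoal-stripped serum, received ICI-182,780 at 10.0nM final before compound addition. Following 22hr incubation at 37C and 5% CO2, luciferase signal was read by luminescence.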

[14] = qHTS assay to identify small molecule agonists or antagonists of the thyroid stimulating hormone receptor (TSHR) signaling pathway - wild type cell line counter screen (AID 1259384; calls by dose curve)
Summary of the method: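 Wild-type HEK293 cells were plated 18 h at 37 C/5% CO2, pin-dosed with compound plus Ro20-1724 medium, held 30 min at room temperature, then given cAMP-d2 and anti-cAMP-cryptate; fluorescence was read after 1 h. Fifteen concentrations, triplicate.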

[15] = molecular target: Thyrotropin receptor (Homo sapiens) (UniProt P16473); experiment: qHTS assay to identify small molecule antagonists of the thyroid stimulating hormone receptor (TSHR) signaling pathway (AID 1259385; calls by dose curve; also: nearly all actives have a fitted effect of over 20% in size; also: potency is read from the fitted curve at half-maximal effect)
Summary of the method: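 TSHR-HEK293 cells were plated and held 18 h at 37C/5% CO2, then given compound plus Ro20-1724 and stimulated with TSH at 1.5 ng/mL final. After 30 min at room temperature, cAMP was detected with cAMP-d2/anti-cAMP-cryptate (1 h) by fluorescence.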

[16] = qHTS assay to identify small molecule HDAC inhibitors - cell viability counter screen (AID 1259365); also: nearly all actives have a fitted effect of over 50% in size; also: potency is read from the fitted curve at half-maximal effect
Summary of the method: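 HCT-116 (wild type), 1,500 cells/well, overnight 37C/5% CO2; compound in DMSO 2hr; CellTiter-Glo 30min RT; luminescence read.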

[17] = molecular target: Estrogen receptor beta (Homo sapiens) (UniProt Q92731); experiment: qHTS assay to identify small molecule agonists of the estrogen receptor beta (ER-beta) signaling pathway (AID 1259377; active = well fitted activation curve with a large enough effect in the signal ratio in the repeat runs, not every such curve was filed as active; the % refers to the signal ratio)
Summary of the method: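 Beta-lactamase reporter readout: fluorescence of LiveBLAzer B/G FRET substrate after 2 h at room temperature, following 16 h compound treatment of ER-beta-UAS-bla HEK293T cells at 37C in 2% charcoal-stripped FBS medium.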

[18] = molecular target: Androgen receptor (Homo sapiens) (UniProt P10275); experiment: qHTS assay to identify small molecule agonists of the androgen receptor (AR) signaling pathway in the presence of an antagonist (AID 1259381; calls by dose curve; also: nearly all actives have a fitted effect of over 15% in size)
Summary of the method: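 Test compounds at 15 concentrations were incubated for 16hr with MDA-kb2 reporter cells in presence of 3.0uM nilutamide (final). Signal: ONE-Glo luciferase luminescence.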

[19] = molecular target: Estrogen receptor beta (Homo sapiens) (UniProt Q92731); experiment: qHTS assay to identify small molecule antagonists of the estrogen receptor beta (ER-beta) signaling pathway (AID 1259378; active = well fitted inhibition curve with a large enough effect in the signal ratio in the repeat runs, not every such curve was filed as active; the % refers to the signal ratio; also: potency is read from the fitted curve at half-maximal effect)
Summary of the method: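 ER-beta-UAS-bla HEK293T (GripTite) cells in 2% charcoal-stripped FBS medium were preincubated 6 hr at 37C, dosed with compound, then stimulated with 1 nM E2 (final) for 16 hr; beta-lactamase reporter read by B/G FRET fluorescence after 2 hr substrate loading.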
% is scaled to controls: 0 for no effect and ±100 for the full control effect.

Sequence of Androgen receptor (Homo sapiens) (P10275 whole entry, looked up): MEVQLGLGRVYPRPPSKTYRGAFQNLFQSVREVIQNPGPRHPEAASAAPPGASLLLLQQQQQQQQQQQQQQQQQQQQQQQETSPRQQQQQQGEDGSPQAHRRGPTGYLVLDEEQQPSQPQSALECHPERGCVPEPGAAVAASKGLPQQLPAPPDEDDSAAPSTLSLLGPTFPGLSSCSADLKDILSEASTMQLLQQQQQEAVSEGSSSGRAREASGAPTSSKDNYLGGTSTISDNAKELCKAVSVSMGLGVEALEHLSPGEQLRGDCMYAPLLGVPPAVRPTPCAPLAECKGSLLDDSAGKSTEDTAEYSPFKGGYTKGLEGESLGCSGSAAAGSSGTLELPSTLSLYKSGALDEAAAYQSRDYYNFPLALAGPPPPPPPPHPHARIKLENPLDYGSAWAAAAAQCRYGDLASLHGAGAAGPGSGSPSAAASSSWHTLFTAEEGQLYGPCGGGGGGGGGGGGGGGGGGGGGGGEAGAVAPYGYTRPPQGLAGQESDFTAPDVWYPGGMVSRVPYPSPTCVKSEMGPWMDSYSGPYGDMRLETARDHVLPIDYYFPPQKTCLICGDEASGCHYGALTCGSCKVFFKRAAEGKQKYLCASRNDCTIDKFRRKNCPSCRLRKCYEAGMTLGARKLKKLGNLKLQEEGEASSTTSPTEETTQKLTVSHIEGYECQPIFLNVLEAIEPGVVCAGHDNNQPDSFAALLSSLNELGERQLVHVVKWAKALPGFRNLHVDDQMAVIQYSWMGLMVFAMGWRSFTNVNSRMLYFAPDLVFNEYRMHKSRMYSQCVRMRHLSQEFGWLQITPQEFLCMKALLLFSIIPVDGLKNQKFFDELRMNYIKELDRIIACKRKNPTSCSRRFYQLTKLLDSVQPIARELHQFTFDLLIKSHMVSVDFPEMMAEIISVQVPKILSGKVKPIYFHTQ
Sequence of Thyrotropin receptor (Homo sapiens) (P16473 whole entry, looked up): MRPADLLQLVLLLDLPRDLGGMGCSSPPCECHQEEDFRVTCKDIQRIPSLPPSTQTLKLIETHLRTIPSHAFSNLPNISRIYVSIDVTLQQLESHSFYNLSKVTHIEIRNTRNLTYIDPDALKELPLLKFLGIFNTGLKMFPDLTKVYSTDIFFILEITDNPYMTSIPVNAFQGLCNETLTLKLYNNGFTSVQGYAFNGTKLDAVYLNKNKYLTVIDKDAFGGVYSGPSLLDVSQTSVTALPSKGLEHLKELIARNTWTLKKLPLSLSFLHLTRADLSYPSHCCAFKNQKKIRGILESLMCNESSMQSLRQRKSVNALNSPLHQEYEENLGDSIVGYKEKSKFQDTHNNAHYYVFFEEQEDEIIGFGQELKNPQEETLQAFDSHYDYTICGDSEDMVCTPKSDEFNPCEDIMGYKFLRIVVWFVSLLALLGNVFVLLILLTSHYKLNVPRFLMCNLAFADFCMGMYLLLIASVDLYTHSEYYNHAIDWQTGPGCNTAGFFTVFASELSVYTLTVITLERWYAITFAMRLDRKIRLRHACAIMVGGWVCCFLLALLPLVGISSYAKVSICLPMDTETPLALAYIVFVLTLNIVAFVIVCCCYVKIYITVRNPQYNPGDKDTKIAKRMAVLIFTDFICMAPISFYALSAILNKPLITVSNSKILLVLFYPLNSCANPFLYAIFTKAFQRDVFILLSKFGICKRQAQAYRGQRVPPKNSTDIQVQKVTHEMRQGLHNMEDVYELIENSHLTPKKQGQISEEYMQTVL
Sequence of Estrogen receptor (Homo sapiens) (P03372 whole entry, looked up): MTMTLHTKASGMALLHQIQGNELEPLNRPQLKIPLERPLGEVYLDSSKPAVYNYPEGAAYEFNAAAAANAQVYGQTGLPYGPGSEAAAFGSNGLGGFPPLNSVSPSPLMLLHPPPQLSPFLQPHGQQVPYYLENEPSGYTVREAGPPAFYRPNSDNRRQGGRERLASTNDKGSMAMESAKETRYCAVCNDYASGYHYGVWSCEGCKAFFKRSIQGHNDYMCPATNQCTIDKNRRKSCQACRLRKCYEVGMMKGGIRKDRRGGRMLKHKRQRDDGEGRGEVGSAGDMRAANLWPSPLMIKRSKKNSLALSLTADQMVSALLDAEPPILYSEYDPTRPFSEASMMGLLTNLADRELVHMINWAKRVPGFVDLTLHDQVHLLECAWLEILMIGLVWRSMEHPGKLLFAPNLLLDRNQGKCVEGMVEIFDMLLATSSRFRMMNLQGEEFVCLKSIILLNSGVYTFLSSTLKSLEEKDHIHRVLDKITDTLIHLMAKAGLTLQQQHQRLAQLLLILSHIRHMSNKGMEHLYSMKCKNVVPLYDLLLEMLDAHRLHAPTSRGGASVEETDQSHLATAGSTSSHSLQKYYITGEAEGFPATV
Sequence of Estrogen receptor beta (Homo sapiens) (Q92731 whole entry, looked up): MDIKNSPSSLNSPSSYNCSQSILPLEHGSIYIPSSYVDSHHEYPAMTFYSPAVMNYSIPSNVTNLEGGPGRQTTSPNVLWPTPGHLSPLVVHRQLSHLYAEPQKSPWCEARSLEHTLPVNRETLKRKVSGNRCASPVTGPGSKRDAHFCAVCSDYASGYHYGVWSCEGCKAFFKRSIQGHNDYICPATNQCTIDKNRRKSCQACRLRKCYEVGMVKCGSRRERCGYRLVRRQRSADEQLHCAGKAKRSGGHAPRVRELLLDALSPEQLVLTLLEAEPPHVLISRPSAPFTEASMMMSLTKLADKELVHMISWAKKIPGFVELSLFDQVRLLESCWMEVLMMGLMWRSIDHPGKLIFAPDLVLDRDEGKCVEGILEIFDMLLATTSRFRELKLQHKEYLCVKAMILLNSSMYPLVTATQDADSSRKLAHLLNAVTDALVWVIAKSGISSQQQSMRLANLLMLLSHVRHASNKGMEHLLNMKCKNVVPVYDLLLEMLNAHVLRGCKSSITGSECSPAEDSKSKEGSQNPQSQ

CCCCCCCCOc1ccccc1C(=O)Nc1ccc(C(=O)OCC[N+](C)(CC)CC)cc1
inactive: Potency [1] | Potency [2] | Potency [3] | Potency [4] | Potency [5] | Potency [6] | Potency [7] | Potency [8] | Potency [9] | Potency [10] | Potency [13] | outcome [14] | Potency [15]
active: Potency [11] 23.7 µM | Potency [12] 23.7 µM

CN(C)[C@@H]1C(=O)C(C(N)=O)=C(O)[C@@]2(O)C(=O)C3=C(O)c4c(O)cccc4C[C@H]3C[C@@H]12
inactive: Potency [1] | Potency [2] | Potency [3] | Potency [5] | Potency [16] | Potency [6] | Potency [7] | Potency [8] | Potency [9] | Potency [10] | Potency [11] | Potency [12] | Potency [13] | outcome [14] | Potency [15]

O=C1c2ccccc2Cc2ccccc21
active: Potency [5] 6.16 µM | Potency [6] 6.91 µM
inactive: Potency [1] | Potency [2] | Potency [3] | Potency [16] | Potency [8] | Potency [9] | Potency [17] | Potency [10] | Potency [11] | Potency [12] | Potency [13] | outcome [14] | Potency [15]

CCCN(CCC)c1c([N+](=O)[O-])cc(C(F)(F)F)c(N)c1[N+](=O)[O-]
active: Potency [1] 60.9 µM | Potency [2] 60.9 µM | Potency [3] 54.3 µM | Potency [16] 60.9 µM | Potency [6] 48.4 µM | Potency [7] 60.9 µM | Potency [9] 21.6 µM | Potency [10] 60.9 µM | Potency [11] 21.6 µM | Potency [12] 30.5 µM
inactive: Potency [5] | Potency [8] | Potency [13]

CCCC(c1cc(C(C)(C)C)c(O)cc1C)c1cc(C(C)(C)C)c(O)cc1C
active: Potency [1] 61.9 µM | Potency [2] 49.2 µM | Potency [3] 27.6 µM | Potency [16] 49.2 µM | Potency [6] 22 µM | Potency [7] 17.4 µM | Potency [9] 13.9 µM | Potency [10] 31 µM | Potency [11] 12.3 µM | Potency [12] 13.9 µM
inactive: Potency [5] | Potency [8] | Potency [13] | outcome [14]

Cc1nc(-c2ccc3c(c2)CCN(CCC2CCC(NC(=O)/C=C/c4ccc(F)cc4)CC2)CC3)no1 (configuration not stated)
inactive: Potency [1] | Potency [2] | Potency [3] | Potency [5] | Potency [16] | Potency [6] | Potency [7] | Potency [8] | Potency [9] | Potency [10] | Potency [11] | Potency [18] | Potency [12] | Potency [13] | outcome [14] | Potency [15]

OC1(c2ccc(Cl)c(C(F)(F)F)c2)CCN(CCCC(c2ccc(F)cc2)c2ccc(F)cc2)CC1
inactive: Potency [4] | Potency [5] | Potency [8] | Potency [13] | outcome [14] | Potency [15]
active: Potency [1] 33.5 µM | Potency [2] 13.3 µM | Potency [3] 26.6 µM | Potency [6] 13.3 µM | Potency [7] 18.8 µM | Potency [9] 13.3 µM | Potency [10] 18.8 µM | Potency [11] 10.6 µM

CCCCCOC(=O)CCCC
inactive: Potency [1] | Potency [2] | Potency [3] | Potency [5] | Potency [16] | Potency [6] | Potency [7] | Potency [8] | Potency [9] | Potency [17] | Potency [19] | Potency [10] | Potency [11] | Potency [12] | Potency [13] | outcome [14] | Potency [15]

O=S1(=O)CC(Cl)(Cl)C(Cl)(Cl)C1
active: Potency [1] 21.7 µM | Potency [2] 21.7 µM | Potency [3] 21.7 µM | Potency [6] 1.37 µM | Potency [7] 2.17 µM | Potency [9] 0.344 µM | Potency [19] 4.86 µM | Potency [10] 21.7 µM | Potency [11] 9.69 µM | Potency [12] 9.69 µM | Potency [15] 48.6 µM
inactive: Potency [5] | Potency [8] | Potency [17] | Potency [18] | Potency [13] | outcome [14]

COCCCC/C(=N\OCCN)c1ccc(C(F)(F)F)cc1
active: Potency [19] 29.8 µM | Potency [11] 13.3 µM | Potency [15] 29.8 µM
inactive: Potency [1] | Potency [2] | Potency [3] | Potency [5] | Potency [16] | Potency [6] | Potency [7] | Potency [8] | Potency [17] | Potency [13] | outcome [14]

CC1=NC(C)OC1C (configuration not stated)
inactive: Potency [1] | Potency [2] | Potency [3] | Potency [5] | Potency [16] | Potency [6] | Potency [8] | Potency [10] | Potency [18] | Potency [12] | Potency [13] | outcome [14] | Potency [15]

NNc1nc(-c2ccc([N+](=O)[O-])cc2)cs1
active: Potency [1] 27.3 µM | Potency [2] 54.5 µM | Potency [3] 48.6 µM | Potency [5] 17.2 µM | Potency [7] 48.6 µM | Potency [10] 48.6 µM
inactive: Potency [16] | Potency [6] | Potency [8] | Potency [17] | Potency [19] | Potency [18] | Potency [13]

CCN1/C(=C/C=C/c2sc3ccccc3[n+]2CC)Sc2ccccc21
active: Potency [1] 2.31 µM | Potency [2] 0.82 µM | Potency [3] 0.58 µM | Potency [4] 22.4 µM | Potency [6] 4.61 µM | Potency [7] 5.17 µM | Potency [10] 1.16 µM | Potency [12] 11.6 µM
inactive: activity change, negative = inhibition [5] -19.9% [at 19 µM] | activity change [8] -1.72% [at 18.9 µM, active compounds read high] | activity change, negative = inhibition [9] -19% [at 19 µM] | activation [13] -11.7% [at 19 µM] | cAMP activity change [14] -0.304% [at 18.9 µM]

O=c1[nH]sc2cc(Cl)ccc12
active: Potency [11] 11.9 µM
inactive: Potency [1] | Potency [2] | Potency [3] | Potency [5] | Potency [16] | Potency [7] | Potency [8] | Potency [9] | Potency [10] | Potency [13] | outcome [14] | Potency [15]
